Assay results from ChEMBL document CHEMBL1961873, “Compounds: GSK PKIS; Assays: Nanosyn kinase panel” (2012).

Legend:
[1] = target: Sphingosine kinase 1 (Homo sapiens) (UniProt Q9NYA1); settings: at 1 µM;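 also: mean SPHK1 inhibition value reported from the GSK PKIS kinase panel screen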
[2] = target: T1, Sphingosine kinase 2 (Homo sapiens) (UniProt Q9NRA0); settings: at 0.1 µM
T1 sequence (whole entry): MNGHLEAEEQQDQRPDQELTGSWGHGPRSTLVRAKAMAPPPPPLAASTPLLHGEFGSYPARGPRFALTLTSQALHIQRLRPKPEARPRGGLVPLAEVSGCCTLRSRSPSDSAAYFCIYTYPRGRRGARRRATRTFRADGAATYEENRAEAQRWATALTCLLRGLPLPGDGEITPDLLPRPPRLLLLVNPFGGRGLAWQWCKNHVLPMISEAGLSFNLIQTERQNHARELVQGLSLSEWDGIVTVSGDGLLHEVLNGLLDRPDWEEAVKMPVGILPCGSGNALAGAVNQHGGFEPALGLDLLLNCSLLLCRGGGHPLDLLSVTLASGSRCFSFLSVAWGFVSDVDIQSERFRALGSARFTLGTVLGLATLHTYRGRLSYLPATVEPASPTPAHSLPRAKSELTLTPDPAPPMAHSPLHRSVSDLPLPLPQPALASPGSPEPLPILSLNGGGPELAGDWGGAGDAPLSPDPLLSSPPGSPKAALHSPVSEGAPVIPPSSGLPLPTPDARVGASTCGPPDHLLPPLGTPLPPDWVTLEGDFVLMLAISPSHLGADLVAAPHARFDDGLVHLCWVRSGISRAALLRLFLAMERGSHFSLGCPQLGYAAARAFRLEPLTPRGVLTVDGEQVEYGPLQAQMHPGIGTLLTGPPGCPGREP

[3] = target: T1, Sphingosine kinase 2 (Homo sapiens); settings: at 1 µM
[4] = target: Casein kinase II subunit alpha (Homo sapiens) (UniProt P68400); settings: at 0.1 µM
[5] = target: Casein kinase II subunit alpha (Homo sapiens) (UniProt P68400); settings: at 1 µM
[6] = target: T2, Inhibitor of nuclear factor kappa-B kinase subunit alpha (Homo sapiens) (UniProt O15111); settings: at 0.1 µM
T2 sequence (whole entry): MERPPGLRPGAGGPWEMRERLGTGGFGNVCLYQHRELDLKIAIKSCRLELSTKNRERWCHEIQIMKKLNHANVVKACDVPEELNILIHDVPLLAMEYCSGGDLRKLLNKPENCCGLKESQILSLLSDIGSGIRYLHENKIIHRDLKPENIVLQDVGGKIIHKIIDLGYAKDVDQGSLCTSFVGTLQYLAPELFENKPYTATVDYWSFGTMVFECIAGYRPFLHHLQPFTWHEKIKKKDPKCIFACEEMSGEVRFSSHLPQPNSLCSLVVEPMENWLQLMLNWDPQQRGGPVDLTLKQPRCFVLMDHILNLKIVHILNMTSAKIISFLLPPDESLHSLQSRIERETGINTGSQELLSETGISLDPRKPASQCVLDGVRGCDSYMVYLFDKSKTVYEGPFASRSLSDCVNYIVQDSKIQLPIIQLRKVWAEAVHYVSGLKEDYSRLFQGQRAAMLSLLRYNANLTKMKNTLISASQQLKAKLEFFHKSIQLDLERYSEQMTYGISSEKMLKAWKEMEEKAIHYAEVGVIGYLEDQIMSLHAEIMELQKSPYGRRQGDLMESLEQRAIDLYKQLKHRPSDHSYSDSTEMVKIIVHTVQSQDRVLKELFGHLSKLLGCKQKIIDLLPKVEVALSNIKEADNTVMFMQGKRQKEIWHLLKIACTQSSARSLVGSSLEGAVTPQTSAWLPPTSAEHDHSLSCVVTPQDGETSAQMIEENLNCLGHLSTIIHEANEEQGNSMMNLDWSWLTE

[7] = target: T2, Inhibitor of nuclear factor kappa-B kinase subunit alpha (Homo sapiens); settings: at 1 µM
[8] = target: T3, Inhibitor of nuclear factor kappa-B kinase subunit beta (Homo sapiens) (UniProt O14920); settings: at 0.1 µM
T3 sequence (whole entry): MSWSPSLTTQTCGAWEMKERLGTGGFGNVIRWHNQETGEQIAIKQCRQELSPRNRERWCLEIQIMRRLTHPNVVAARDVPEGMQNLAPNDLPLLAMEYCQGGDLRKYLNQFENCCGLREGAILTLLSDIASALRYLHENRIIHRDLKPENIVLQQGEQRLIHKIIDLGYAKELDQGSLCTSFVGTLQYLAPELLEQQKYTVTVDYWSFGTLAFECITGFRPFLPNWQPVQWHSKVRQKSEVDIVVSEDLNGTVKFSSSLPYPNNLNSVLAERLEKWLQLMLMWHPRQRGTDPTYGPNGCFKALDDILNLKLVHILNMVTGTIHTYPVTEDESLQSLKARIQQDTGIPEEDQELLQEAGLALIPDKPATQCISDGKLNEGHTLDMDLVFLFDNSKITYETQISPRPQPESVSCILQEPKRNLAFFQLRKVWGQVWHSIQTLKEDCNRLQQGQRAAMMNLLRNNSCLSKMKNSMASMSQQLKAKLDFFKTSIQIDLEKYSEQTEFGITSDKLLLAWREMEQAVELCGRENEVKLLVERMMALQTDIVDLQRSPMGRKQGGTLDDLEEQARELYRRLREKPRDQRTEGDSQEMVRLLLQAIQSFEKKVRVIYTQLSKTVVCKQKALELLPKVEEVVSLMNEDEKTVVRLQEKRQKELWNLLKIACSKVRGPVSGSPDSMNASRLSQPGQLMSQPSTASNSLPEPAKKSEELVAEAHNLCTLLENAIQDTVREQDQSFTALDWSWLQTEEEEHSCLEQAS

[9] = target: T3, Inhibitor of nuclear factor kappa-B kinase subunit beta (Homo sapiens); settings: at 1 µM
[10] = target: T4, Inhibitor of nuclear factor kappa-B kinase subunit epsilon (Homo sapiens) (UniProt Q14164); settings: at 0.1 µM
T4 sequence (whole entry): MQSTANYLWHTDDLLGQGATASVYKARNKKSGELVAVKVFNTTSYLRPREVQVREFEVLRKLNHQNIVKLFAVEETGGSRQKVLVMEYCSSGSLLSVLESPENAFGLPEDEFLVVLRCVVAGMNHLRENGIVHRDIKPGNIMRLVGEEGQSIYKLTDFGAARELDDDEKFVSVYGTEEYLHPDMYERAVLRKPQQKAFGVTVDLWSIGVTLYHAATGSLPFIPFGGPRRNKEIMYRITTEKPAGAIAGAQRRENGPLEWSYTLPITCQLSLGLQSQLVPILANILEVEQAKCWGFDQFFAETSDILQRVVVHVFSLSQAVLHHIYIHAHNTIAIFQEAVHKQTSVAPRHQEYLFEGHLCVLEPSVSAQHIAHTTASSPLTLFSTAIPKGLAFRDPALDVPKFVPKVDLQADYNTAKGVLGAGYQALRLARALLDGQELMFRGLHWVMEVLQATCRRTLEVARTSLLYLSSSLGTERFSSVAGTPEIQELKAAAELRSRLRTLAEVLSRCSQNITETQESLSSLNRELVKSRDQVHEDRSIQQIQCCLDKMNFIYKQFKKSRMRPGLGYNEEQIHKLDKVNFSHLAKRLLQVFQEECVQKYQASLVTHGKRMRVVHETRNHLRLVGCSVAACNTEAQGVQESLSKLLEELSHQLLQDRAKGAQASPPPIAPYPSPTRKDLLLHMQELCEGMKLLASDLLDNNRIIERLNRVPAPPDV

[11] = target: T5, Serine/threonine-protein kinase Nek1 (Homo sapiens) (UniProt Q96PY6); settings: at 0.1 µM
T5 sequence (whole entry): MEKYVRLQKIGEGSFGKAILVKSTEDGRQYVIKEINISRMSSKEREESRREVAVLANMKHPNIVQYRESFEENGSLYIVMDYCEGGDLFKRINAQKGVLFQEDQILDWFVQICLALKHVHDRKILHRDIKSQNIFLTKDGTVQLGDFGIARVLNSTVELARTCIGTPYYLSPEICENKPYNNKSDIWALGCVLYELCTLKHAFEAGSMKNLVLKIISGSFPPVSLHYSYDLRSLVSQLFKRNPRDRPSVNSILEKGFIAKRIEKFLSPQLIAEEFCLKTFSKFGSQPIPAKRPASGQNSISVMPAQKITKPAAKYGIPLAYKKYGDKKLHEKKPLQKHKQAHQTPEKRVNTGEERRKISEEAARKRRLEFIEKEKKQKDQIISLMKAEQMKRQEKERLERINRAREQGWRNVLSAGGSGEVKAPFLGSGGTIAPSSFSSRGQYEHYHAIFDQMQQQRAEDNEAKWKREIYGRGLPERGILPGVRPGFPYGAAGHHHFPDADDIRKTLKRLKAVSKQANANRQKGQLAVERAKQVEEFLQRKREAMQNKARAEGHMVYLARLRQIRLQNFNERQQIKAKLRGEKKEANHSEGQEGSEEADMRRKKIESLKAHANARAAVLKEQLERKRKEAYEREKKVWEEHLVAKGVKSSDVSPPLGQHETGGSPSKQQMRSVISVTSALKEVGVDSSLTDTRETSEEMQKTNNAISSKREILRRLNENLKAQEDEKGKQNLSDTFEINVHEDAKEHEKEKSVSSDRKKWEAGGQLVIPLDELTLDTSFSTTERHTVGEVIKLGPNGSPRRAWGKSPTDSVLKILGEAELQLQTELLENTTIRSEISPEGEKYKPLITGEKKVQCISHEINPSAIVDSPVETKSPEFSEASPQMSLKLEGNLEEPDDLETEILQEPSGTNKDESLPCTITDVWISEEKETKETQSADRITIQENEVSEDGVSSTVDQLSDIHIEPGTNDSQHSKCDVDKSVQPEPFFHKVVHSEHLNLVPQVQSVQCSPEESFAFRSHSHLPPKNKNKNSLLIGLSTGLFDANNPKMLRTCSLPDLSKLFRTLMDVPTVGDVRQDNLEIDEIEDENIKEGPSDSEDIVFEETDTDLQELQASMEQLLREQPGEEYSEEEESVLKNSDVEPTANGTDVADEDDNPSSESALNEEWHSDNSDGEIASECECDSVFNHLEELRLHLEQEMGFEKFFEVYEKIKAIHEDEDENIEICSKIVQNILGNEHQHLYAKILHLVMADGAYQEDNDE

[12] = target: T5, Serine/threonine-protein kinase Nek1 (Homo sapiens); settings: at 1 µM
[13] = target: T6, Serine/threonine-protein kinase Nek2 (Homo sapiens) (UniProt P51955); settings: at 0.1 µM
T6 sequence (whole entry): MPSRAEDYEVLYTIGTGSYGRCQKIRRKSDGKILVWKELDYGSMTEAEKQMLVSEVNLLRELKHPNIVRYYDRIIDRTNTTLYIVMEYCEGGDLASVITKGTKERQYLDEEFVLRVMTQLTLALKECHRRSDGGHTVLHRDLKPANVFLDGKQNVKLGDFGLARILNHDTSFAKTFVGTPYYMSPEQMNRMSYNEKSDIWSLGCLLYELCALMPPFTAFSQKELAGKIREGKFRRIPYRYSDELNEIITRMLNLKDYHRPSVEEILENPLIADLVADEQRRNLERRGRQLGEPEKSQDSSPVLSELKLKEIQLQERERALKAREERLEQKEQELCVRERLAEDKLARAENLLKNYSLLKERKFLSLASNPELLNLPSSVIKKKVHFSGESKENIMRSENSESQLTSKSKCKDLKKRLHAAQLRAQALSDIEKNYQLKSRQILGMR

[14] = target: T6, Serine/threonine-protein kinase Nek2 (Homo sapiens); settings: at 1 µM
[15] = target: Serine/threonine-protein kinase Nek6 (Homo sapiens) (UniProt Q9HC98); settings: at 0.1 µM
[16] = target: Serine/threonine-protein kinase Nek6 (Homo sapiens) (UniProt Q9HC98); settings: at 1 µM
[17] = target: Serine/threonine-protein kinase Nek7 (Homo sapiens) (UniProt Q8TDX7); settings: at 0.1 µM
[18] = target: Serine/threonine-protein kinase Nek7 (Homo sapiens) (UniProt Q8TDX7); settings: at 1 µM
[19] = target: T7, Serine/threonine-protein kinase Nek9 (Homo sapiens) (UniProt Q8TD19); settings: at 0.1 µM;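 also: reported value is the mean percent inhibition of NEK9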
T7 sequence (whole entry): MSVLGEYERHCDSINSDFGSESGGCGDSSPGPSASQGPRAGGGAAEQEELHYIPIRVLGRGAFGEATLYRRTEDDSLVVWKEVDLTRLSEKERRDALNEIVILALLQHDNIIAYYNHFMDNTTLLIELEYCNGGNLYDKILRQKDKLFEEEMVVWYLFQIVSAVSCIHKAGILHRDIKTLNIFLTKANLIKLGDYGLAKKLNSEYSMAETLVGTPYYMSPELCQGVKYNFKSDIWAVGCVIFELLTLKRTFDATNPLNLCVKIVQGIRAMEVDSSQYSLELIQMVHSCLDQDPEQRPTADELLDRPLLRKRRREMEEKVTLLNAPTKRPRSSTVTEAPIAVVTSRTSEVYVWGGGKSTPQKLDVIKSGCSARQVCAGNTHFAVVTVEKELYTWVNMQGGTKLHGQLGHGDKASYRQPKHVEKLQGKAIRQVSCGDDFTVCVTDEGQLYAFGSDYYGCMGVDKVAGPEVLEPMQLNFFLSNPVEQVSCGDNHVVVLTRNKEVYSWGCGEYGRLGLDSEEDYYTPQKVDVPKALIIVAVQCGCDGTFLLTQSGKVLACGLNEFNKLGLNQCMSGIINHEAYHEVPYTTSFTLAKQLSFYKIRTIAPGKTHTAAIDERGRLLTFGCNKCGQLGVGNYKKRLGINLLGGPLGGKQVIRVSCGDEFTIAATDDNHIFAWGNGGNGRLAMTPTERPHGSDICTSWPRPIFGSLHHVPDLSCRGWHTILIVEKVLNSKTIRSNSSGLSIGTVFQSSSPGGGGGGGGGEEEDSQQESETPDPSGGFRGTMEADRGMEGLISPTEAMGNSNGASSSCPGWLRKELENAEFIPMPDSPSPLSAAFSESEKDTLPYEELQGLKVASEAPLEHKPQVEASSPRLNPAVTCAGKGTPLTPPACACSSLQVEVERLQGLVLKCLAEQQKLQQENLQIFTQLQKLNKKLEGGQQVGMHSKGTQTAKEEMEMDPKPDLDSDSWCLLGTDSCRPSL

[20] = target: T4, Inhibitor of nuclear factor kappa-B kinase subunit epsilon (Homo sapiens); settings: at 1 µM

Sequence of Casein kinase II subunit alpha (Homo sapiens) (P68400 whole entry, looked up): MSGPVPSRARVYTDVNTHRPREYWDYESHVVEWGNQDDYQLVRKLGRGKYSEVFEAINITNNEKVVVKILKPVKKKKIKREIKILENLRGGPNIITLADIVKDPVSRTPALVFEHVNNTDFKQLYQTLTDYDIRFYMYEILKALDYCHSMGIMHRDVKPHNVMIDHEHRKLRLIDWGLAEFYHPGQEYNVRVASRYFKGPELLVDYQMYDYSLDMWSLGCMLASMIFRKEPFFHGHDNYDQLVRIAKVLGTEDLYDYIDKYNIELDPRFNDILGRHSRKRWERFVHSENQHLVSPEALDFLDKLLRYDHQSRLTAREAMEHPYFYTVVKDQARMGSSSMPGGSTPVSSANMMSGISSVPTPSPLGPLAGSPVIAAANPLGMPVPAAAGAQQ
Sequence of Serine/threonine-protein kinase Nek6 (Homo sapiens) (Q9HC98 whole entry): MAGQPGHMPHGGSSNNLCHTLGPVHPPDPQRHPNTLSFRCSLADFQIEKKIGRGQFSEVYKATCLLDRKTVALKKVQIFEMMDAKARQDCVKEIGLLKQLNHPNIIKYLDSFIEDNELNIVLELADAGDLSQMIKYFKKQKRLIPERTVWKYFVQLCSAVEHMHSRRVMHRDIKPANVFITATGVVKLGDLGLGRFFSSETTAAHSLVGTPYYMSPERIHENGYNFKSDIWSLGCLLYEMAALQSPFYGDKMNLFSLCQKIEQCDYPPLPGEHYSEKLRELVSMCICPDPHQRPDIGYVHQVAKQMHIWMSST
Sequence of Serine/threonine-protein kinase Nek7 (Homo sapiens) (Q8TDX7 whole entry, looked up): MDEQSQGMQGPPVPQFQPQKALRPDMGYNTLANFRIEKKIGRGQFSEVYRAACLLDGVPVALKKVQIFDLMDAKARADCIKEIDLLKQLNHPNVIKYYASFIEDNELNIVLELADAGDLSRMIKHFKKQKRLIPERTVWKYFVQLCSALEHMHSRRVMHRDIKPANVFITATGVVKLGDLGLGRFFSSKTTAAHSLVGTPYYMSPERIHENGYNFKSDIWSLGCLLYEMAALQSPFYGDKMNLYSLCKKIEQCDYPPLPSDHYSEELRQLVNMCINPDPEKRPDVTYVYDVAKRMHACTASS
Sequence of Sphingosine kinase 1 (Homo sapiens) (Q9NYA1 whole entry): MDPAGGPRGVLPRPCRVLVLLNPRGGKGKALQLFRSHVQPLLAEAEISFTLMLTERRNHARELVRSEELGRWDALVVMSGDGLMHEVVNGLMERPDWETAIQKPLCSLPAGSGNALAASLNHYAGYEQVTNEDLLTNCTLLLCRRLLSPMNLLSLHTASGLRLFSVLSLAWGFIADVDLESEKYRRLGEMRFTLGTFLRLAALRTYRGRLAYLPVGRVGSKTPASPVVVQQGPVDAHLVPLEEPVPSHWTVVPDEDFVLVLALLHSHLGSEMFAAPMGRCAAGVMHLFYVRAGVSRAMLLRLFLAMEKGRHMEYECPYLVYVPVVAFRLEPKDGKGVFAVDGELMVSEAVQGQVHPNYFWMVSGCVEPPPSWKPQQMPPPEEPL

| Compound | inhibition [1] | inhibition [2] | inhibition [3] | inhibition [4] | inhibition [5] | inhibition [6] | inhibition [7] | inhibition [8] | inhibition [9] | inhibition [10] | inhibition [11] | inhibition [12] | inhibition [13] | inhibition [14] | inhibition [15] | inhibition [16] | inhibition [17] | inhibition [18] | inhibition [19] | inhibition [20] |
| --- | --- | --- | --- | --- | --- | --- | --- | --- | --- | --- | --- | --- | --- | --- | --- | --- | --- | --- | --- | --- |
| Cn1cc(C=C2C(=O)Nc3cccnc32)c2ccccc21 | 8.29% | -4.3% | -0.04% | 1.08% | 6.39% | 5.69% | -0.33% | 2.27% | 1.05% | 3.13% | 2.09% | 1.05% | 2.65% | 2.9% | 3.82% | -1.86% | 3.8% | 4.49% | 2.88% | – |
| COC(=O)Nc1nc2cc(Oc3cccc(NC(=O)Nc4cc(C(F)(F)F)ccc4F)c3)ccc2[nH]1 | 2.3% | 0% | 0.65% | -0.44% | -0.84% | -3.67% | 4.99% | 0.52% | 1.91% | 1.54% | -0.22% | 2.32% | 0.79% | 0.72% | 1.5% | 0.11% | 2.69% | 1.59% | -4.74% | 0.25% |
